The panel holds about 83,000 compounds, 20% with a hit somewhere; the sample as a whole holds those more often.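 48-hour exposure, single concentration, 96-well plates; percent growth endpoint where 0 means no net growth. Active: below 10.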 Unmarked numbers belong to inactive results. The source made the active and inactive calls.

Test systems include HCT-15 colon; HT29 colon; SNB-75 CNS; SNB-19 CNS; U251 CNS; PC-3 prostate; SK-MEL-5 melanoma; UACC-62 melanoma; LOX IMVI melanoma; SK-MEL-28 melanoma; SK-MEL-2 melanoma; EKVX NSCLC; SN12C renal; UO-31 renal; TK-10 renal; ACHN renal; A498 renal; CCRF-CEM leukemia; MOLT-4 leukemia; SR leukemia.
What all share (assay): NCI-60 one-dose screen, 48 h (100 = growth as untreated, 0 = no growth, -100 = all killed)
Conditions in all cases: 10 µM unless noted

As to `COc1ccc(C(=O)c2cc(F)c(F)c(OC)c2F)cc1OC(=O)CCl`, the growth with HCT-15 colon is 26.4%; in the test on HT29 colon it was 94.8%; in the test on SNB-75 CNS, 42.9%; with SNB-19 CNS, 39.1%; in the test with U251 CNS, 31.3%; with PC-3 prostate, 38.4%. The growth is 29% in the test with SK-MEL-5 melanoma; 31.7% in the test on UACC-62 melanoma; 34.7% in the test on LOX IMVI melanoma; 57.9% in the test with SK-MEL-28 melanoma; 25.9% in the test with SK-MEL-2 melanoma; 73.9% with EKVX NSCLC. Moreover, the growth with SN12C renal was 39.4%; with UO-31 renal, 71.8%; in the test with TK-10 renal, 88.2%; in the test with ACHN renal, 59.8%; with A498 renal it was 94.5%; in the test on CCRF-CEM leukemia, 32.8%. Besides, the growth in the test on MOLT-4 leukemia is 29.6%; with SR leukemia, 20.8%.
Consider `CCCCCOC(=O)c1ccccc1O`, for which the growth in the test on HCT-15 colon was 97.4%; in the test with HT29 colon, 96.5%; in the test with SNB-75 CNS, 83.1%; in the test with SNB-19 CNS, 106%; in the test with U251 CNS, 101%; in the test on PC-3 prostate, 86.9%. Also, the growth in the test with SK-MEL-5 melanoma is 103%; in the test on UACC-62 melanoma, 97.9%; in the test with LOX IMVI melanoma it was 104%; with SK-MEL-28 melanoma it was 110%; in the test on SK-MEL-2 melanoma it was 111%; in the test on EKVX NSCLC it was 94.2%. The growth in the test with SN12C renal is 105%; with UO-31 renal, 91.2%; in the test with TK-10 renal, 99.5%; with ACHN renal, 107%; with A498 renal it was 102%; in the test on CCRF-CEM leukemia it was 99.5%. Also, the growth in the test with MOLT-4 leukemia was 97%; with SR leukemia, 85.1%.
Regarding `COc1ccc(-c2[nH]c3ccccc3c2C=C(C#N)C#N)cc1`, the growth in the test on HCT-15 colon was 18%; in the test with HT29 colon, 10.3%; with SNB-75 CNS it was 0.534% (active); in the test with SNB-19 CNS, 67%; with U251 CNS, 27.8%; in the test with PC-3 prostate, 19.1%. Also, the growth in the test on SK-MEL-5 melanoma is 2.62% (active); in the test on UACC-62 melanoma it was 15.2%; with LOX IMVI melanoma, 31.4%; in the test with SK-MEL-28 melanoma, 44.5%; in the test on SK-MEL-2 melanoma it was -14.5% (active); in the test with EKVX NSCLC, 12.4%. The growth in the test with SN12C renal was 44.6%; with UO-31 renal, 59.1%; with TK-10 renal it was 35.5%; in the test on ACHN renal, 43%; with A498 renal, -7.34% (active); in the test on CCRF-CEM leukemia, -5.77% (active). Besides, the growth was -14.2% (active) in the test with MOLT-4 leukemia and -27.8% (active) in the test with SR leukemia.
With `S=C(Nc1ccc(Cl)cc1)c1ccccn1`, the growth is 98.1% in the test on HCT-15 colon; 94.1% with HT29 colon; 79.7% in the test on SNB-75 CNS; 92.2% with SNB-19 CNS; 88.6% with U251 CNS; 85.6% with PC-3 prostate. Further, the growth with SK-MEL-5 melanoma was 94.1%; in the test with UACC-62 melanoma, 82.5%; in the test on LOX IMVI melanoma, 88.4%; in the test with SK-MEL-28 melanoma, 107%; with SK-MEL-2 melanoma, 92.1%; with EKVX NSCLC, 87.9%. Moreover, the growth in the test with SN12C renal is 99.3%; in the test with UO-31 renal, 71.5%; in the test with TK-10 renal it was 110%; in the test with ACHN renal, 99%; in the test on A498 renal, 69.2%; with CCRF-CEM leukemia, 99.4%. In addition, the growth was 101% in the test with MOLT-4 leukemia and 102% in the test on SR leukemia.
For `O=C1CC23OC4ON=C(Br)C4C2C(O)c2ccccc2N13` (stereo not given), the growth in the test on HCT-15 colon was 99%; with HT29 colon, 90.5%; with SNB-75 CNS it was 79.9%; with SNB-19 CNS, 105%; in the test on U251 CNS it was 110%; with PC-3 prostate it was 94.4%. Further, the growth was 111% with SK-MEL-5 melanoma; 94.3% in the test on UACC-62 melanoma; 88.8% with LOX IMVI melanoma; 114% in the test on SK-MEL-28 melanoma; 89.8% in the test on SK-MEL-2 melanoma; 92.1% in the test with EKVX NSCLC. The growth in the test on SN12C renal is 101%; with UO-31 renal it was 63.4%; in the test on TK-10 renal it was 132%; in the test with ACHN renal, 94.3%; in the test with A498 renal it was 118%; with CCRF-CEM leukemia, 111%. Further, the growth in the test with MOLT-4 leukemia is 99.6%; in the test on SR leukemia, 107%.
In the case of `O=Cc1[nH]c(Sc2ccccc2)c2ccccc12`, the growth in the test on HCT-15 colon is 70.3%; in the test on HT29 colon it was 55.4%; with SNB-75 CNS it was 42.8%; in the test on SNB-19 CNS, 89.1%; in the test with U251 CNS it was 67.5%; with PC-3 prostate it was 46.4%. Moreover, the growth in the test with SK-MEL-5 melanoma is 74%; in the test on UACC-62 melanoma it was 62.3%; with LOX IMVI melanoma, 80.5%; in the test on SK-MEL-28 melanoma it was 92.9%; in the test with SK-MEL-2 melanoma, 81.6%; in the test with EKVX NSCLC, 76.1%. Further, the growth was 77.7% in the test with SN12C renal; 48.6% with UO-31 renal; 80.3% in the test on TK-10 renal; 96.6% in the test with ACHN renal; 95.3% in the test with A498 renal; 12.1% in the test on CCRF-CEM leukemia. In addition, the growth in the test on MOLT-4 leukemia is 17%; with SR leukemia, 59.3%.
With `O=C(/C(=C/c1ccc([N+](=O)[O-])cc1)SCc1ccc(F)cc1)c1ccc(Cl)cc1`, the growth was 5.41% (active) in the test on HCT-15 colon; 8.59% (active) with HT29 colon; 83.3% with SNB-75 CNS; 47.4% with SNB-19 CNS; 0.994% (active) in the test with U251 CNS; 47.4% with PC-3 prostate. Moreover, the growth in the test with SK-MEL-5 melanoma is 54.2%; in the test on UACC-62 melanoma, 37.5%; in the test with LOX IMVI melanoma, 3.68% (active); in the test on SK-MEL-28 melanoma, 93.1%; in the test with SK-MEL-2 melanoma it was 88.5%; with EKVX NSCLC it was 57.7%. The growth is 56% in the test on SN12C renal; 44.8% with UO-31 renal; 97.2% with TK-10 renal; 60.7% in the test with ACHN renal; 70.9% in the test on A498 renal; 6.19% (active) with CCRF-CEM leukemia. The results for the growth in the test with MOLT-4 leukemia and in the test on SR leukemia were 7.7% (active) and 0.0981% (active), respectively.

These data come from PubChem BioAssay (NCI).
